Inconclusive results are not listed. Active and inactive are the calls of the source. Calls follow the shape of the full dose curve.
% is scaled to controls: 0 for no effect and ±100 for the full control effect.

In this assay the target is Nucleoprotein (Lymphocytic choriomeningitis virus (strain Armstrong)) (UniProt P09992). Description: qHTS for Inhibitors of the Functional Ribonucleoprotein Complex (vRNP) of Lymphocytic Choriomeningitis Arenaviruses (LCMV): LCMV Primary Screen - GLuc reporter signal (AID 1347086). Also: nearly all actives have a fitted effect of over 70% in size. As to conditions: LCMV minigenome vRNP cell assay, Gaussia luciferase reporter; series mostly up to 57.5 µM; activity change, negative = inhibition: at the top concentration. Background: In qHTS, concentration-response curves come from the screen itself.
Nucleoprotein (Lymphocytic choriomeningitis virus (strain Armstrong)), sequence (P09992 whole entry, looked up): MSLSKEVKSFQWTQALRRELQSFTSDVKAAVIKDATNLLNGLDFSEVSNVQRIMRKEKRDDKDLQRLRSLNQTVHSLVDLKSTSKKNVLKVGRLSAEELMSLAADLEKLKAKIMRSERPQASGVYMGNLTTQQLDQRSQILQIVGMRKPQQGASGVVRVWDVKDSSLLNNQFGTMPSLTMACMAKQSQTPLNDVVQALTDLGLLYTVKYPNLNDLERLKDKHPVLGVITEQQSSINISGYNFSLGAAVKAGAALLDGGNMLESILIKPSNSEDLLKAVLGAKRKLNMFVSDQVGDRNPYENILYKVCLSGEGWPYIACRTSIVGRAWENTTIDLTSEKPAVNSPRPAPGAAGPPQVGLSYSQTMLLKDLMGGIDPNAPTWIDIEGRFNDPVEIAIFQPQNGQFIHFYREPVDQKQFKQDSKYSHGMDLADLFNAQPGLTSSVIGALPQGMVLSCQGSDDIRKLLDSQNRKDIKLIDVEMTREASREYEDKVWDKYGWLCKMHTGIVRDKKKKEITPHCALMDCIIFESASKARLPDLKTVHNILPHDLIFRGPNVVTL
For the molecule `O=C1OC2(c3ccc(O)cc3Oc3cc(O)ccc32)c2ccccc21`, the “activity change, negative = inhibition” value was -3.85% (inactive).
Same read-out and setting: then `CCOc1ccccc1C(N)=O`, with 6.14% (inactive).
With `Cc1nnc(C(=O)NC(C)(C)c2nc(C(=O)NCc3ccc(F)cc3)c(O)c(=O)n2C)o1`, the Potency entry is “inactive”.
For the molecule `Cc1ccc(O)c(-n2nc3ccccc3n2)c1`, the “activity change, negative = inhibition” value is 8.22% (inactive).
On to `CCCCCN(CCCCC)C(=O)C(CCC(=O)O)NC(=O)c1ccc(Cl)c(Cl)c1` (stereo unspecified), for which the Potency result is “inactive”.
As for `CCN(CC)C(=O)N1CCN(C)CC1`, the “activity change, negative = inhibition” value is 5.85% (inactive).
`CC(C(=O)O)c1ccc(CC2CCCC2=O)cc1` (stereo unspecified): the Potency result was “inactive”.
In the case of `OC[C@@H](O)[C@@H](O)[C@H](O)[C@H](O)CO`, the “activity change, negative = inhibition” value was -1.16% (inactive).
On to `C#Cc1ccc(-c2ccccc2F)cc1`, for which the “activity change, negative = inhibition” value is 1.24% (inactive).
`CCc1cccc(N(C)C(N)=Nc2cccc3ccccc23)c1`: the Potency result was “inactive”.
As to `CSc1ccc(/C=C2/C(C)=C(CC(=O)O)c3cc(F)ccc32)cc1`, the “activity change, negative = inhibition” value is 5.84% (inactive).
Still for that read-out and setting: then `O=C1c2cccc(O)c2C(=O)c2c(O)cccc21`, with -2.9% (inactive); and `NC(=O)NNc1ccccc1`, with 2.31% (inactive).
For `CCCC(C(=O)OCCN(CC)CC)(c1ccccc1)c1ccccc1`, the Potency result was “inactive”.
In the case of `Cc1cc(C(C)(C)C)c(O)c(C(C)(C)C)c1`, the “activity change, negative = inhibition” value was -1.27% (inactive).
The same measure, in the same setting: with `Nc1c(CC(=O)O)cccc1C(=O)c1ccc(Br)cc1` the figure was 4.43% (inactive); with `CCOc1ccccc1O[C@H](c1ccccc1)[C@H]1CNCCO1`, 4.55% (inactive); with `O=C(NC1CCN(CCc2c[nH]c3ccccc23)CC1)c1ccccc1`, 6.6% (inactive).
Still for that read-out and setting: with `CCCNC(C)(C)COC(=O)c1ccccc1` the figure was -1.03% (inactive); with `O=C(OCC(O)CO)c1ccccc1Nc1ccnc2c(C(F)(F)F)cccc12` (stereo unspecified), 14.6% (inactive).
As for `C[N+](C)(C)CCOC(=O)CCC(=O)OCC[N+](C)(C)C`, the Potency result is “inactive”.

Values taken from PubChem BioAssay (NCATS).
